NPC1 promoter act: NPC1 promoter activation; actives 2.4% (n = 320,000); AID 485313; Huh7 NPC1 promoter luciferase reporter, 24 h; Potency, µM (top dose mostly 9.22 µM), for the others: at the top dose activation, actives largely listed as activators; note: % of control where 0% means no effect; nearly all actives have a fitted effect of over 60% in size
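Huh7 cells stably carrying NPC1 promoter–luciferase, plated in Opti-MEM with 10% FBS for 2 h, were exposed to compound in DMSO for 24 h at 37 °C; luciferase reagent was added for 10 min and luminescence read.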
SMN2 splice enh: enhancers of SMN2 splice variant expression; HEK293 SMN2-luciferase splicing reporter, luminescence, 30-36 h; Potency, µM (highest dose often 46.1 µM), for the others: top-dose activity change, positive = activation, usual class: activators; actives 2.8% (n = 210,000); note: % of control where 0% means no effect; nearly all actives have a fitted effect of over 55% in size
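HEK293 cells carry an SMN2 […]–luciferase reporter in which exon 7 inclusion puts luciferase in frame. Cells were plated 10-12 h before compound addition, then incubated 30-36 h at 37C. ONE-Glo luminescence was read; sodium butyrate at 4.5 mM final served as control.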
FLuc counter: inhibits or activates purified firefly luciferase, miR-21 counter-screen; P08659; purified FLuc, Km substrates, luminescence inhibition; Potency, µM (titrated, usually from 57.5 µM), for inactives: at the highest dose activity change, negative = inhibition, hits mostly inhibitors; actives 6.9% (n = 360,000); AID 588342;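 note: plate controls were vehicle for no effect and reference inhibitor for full effect; nearly all actives have a fitted effect of over 55% in size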
Target sequence (P08659 whole entry, looked up): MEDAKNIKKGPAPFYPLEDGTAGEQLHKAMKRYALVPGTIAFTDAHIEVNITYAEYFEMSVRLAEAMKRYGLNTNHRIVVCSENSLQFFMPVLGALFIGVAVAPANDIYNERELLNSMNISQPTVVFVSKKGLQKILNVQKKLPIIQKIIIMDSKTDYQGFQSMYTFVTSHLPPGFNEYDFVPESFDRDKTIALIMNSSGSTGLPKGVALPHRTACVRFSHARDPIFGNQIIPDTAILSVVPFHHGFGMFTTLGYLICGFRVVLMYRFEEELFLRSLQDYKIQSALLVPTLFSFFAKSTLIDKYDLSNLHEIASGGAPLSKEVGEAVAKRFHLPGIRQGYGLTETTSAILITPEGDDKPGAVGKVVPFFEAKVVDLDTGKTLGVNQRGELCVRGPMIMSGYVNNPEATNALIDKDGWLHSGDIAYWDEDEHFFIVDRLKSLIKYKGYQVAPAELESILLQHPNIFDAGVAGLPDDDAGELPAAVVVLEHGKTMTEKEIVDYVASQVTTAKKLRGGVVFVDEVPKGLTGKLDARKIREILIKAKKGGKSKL
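Biochemical qHTS of compounds, final roughly 60 µM downward over six points, against 10 nM purified firefly luciferase using Km concentrations of substrates (10 uM D-luciferin, 10 uM ATP) in Tris acetate pH 7.5 buffer; luminescence output.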
Rab9 prom act: activators of Rab9 promoter. actives 2.8% (n = 320,000). AID 485297. Huh7 Rab9 promoter-luciferase reporter, luminescence, 24 h. Potency, µM (doses to about 9.22 µM), for inactives: at the highest dose activation, negative = inhibition, most hits filed as activators; note: % of control where 0% means no effect; nearly all actives have a fitted effect of over 60% in size
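Huh7 cells stably carrying Rab9 promoter–luciferase reporter, plated 1500 cells/well, compound added after 2 h and incubated 24 h at 37 °C; luciferase luminescence then read after 10 min with detection reagent.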
KinaseGlo FLuc: Kinase-Glo luciferase inhibition (counter-screen). Q27757. Kinase-Glo luciferase, ATP luminescence, 8 min. Potency, µM (highest dose often 38.3 µM), for the others: at the top dose activity change, negative = inhibition, actives largely listed as inhibitors. actives 0.28% (n = 200,000). AID 1379; note: % is set by controls: 0 for no effect and ±100 for the full control effect; nearly all actives have a fitted effect of over 60% in size
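Inhibition of Kinase-Glo luciferase light generation was assessed at 10 uM ATP in pH 7.2 imidazole buffer, with luminescence measured after eight minutes at ambient temperature.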
ELG1 genotox: induces genotoxicity in HEK293T cells with luciferase-tagged ELG1 | HEK293T ELG1-luciferase reporter, luminescence, 16 h | Potency, µM (doses to about 46 µM), inactives show at the top dose activity change, positive = activation, most hits filed as activators | actives 1.3% (n = 330,000) | AID 504466; note: % of control where 0% means no effect; nearly all actives have a fitted effect of over 60% in size
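Luminescence read-out: rising ELG1-luciferase signal, reflecting elevated ELG1 protein under genetic stress, flags genotoxic compounds. Cells were treated for 16 hr at 37 °C before ONE-Glo detection.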
An asterisk follows results filed as active; ? = inconclusive; . = no result shown; [ ] = remark or other dose. Compounds with a hit are over-represented: about 7.3% of the library has one in this group of screens. Calls come from the whole dose curve; as a rule, active = well fitted curve in the direction sought with a large enough effect; inconclusive = small, poorly fitted or top-dose-only effect, or another doubt; inactive = no such curve, though single readings can be large; an effect the other way counts as inactive or inconclusive. Potency is the fitted concentration of half-maximal effect.

SMILES | NPC1 promoter act | SMN2 splice enh | FLuc counter | Rab9 prom act | KinaseGlo FLuc | ELG1 genotox
COc1ccc(/C=C2\CN(Cc3ccccc3)C/C(=C\c3ccc(OC)cc3)C2=O)cc1 | 0% | -8%[1.84 µM] | 5% | -4% | 2% | -13%
COc1ccc(Oc2cc(C)c3ccccc3n2)cc1 | 0% | -17% | ? | 10% | 0% | 8%
CCCCC(=O)N/C(N)=N/c1nc2ccccc2o1 | 1.3µM* | . | 3µM* | 1.8µM* | . | ?
NC(=S)Cc1nc2n(n1)Cc1ccccc1-2 | 0% | -8% | 3% | -8% | -5% | 5%
O=C(Nc1ccncc1)Nc1ccc(F)c(Cl)c1 | 8% | . | ? | 17% | 0% | -8%
Cn1nnc2cc(C(=O)Nc3ccc4ccccc4c3)ccc21 | 0.89µM* | 3.2µM* | 1.9µM* | 0.4µM* | 0% | 2.3µM*
COc1ccc(C(=O)Nc2cnc3ccccn3c2=O)cc1 | 2.8µM* | 18µM* | 17µM* | 3.5µM* | -3% | ?
Cc1ccc(OCCCN2C(=O)C(=O)c3cccc(C)c32)cc1 | 1% | -22% | 24µM* | 7% | -1% | -1%
C=CCOc1ccc(/C=C(\C#N)C(=O)Nc2ccccn2)cc1 | 1% | . | 2.1µM* | 4% | . | -1%[9.26 µM]
NC(=NC(=O)c1ccc(OC(F)(F)F)cc1)c1ccc(C(F)(F)F)cn1 | -3% | . | 1% | -12% | . | -3%
N#CC(=C1N=c2ccccc2=N1)c1c(O)[nH]c2ccccc12 | 12% | 21% | ? | 16% | -7% | 21%
COC(=O)c1ccc(N/N=C/c2cc([N+](=O)[O-])cc(OC)c2O)cc1 | 6% | . | ? | -2% | 1% | 10%
COc1ccc(CC(=O)Nc2ccc(-c3noc(-c4cccc(OC)c4)n3)cc2)cc1 | -2% | 9% | -2% | -6% | -1% | 12%
CC(=O)Nc1ccccc1-c1nc2ccccc2n(CC(=O)c2ccc(Br)cc2)c1=O | . | . | -10% | . | . | .
OC1CCC(NC(=S)Nc2ccc(SC(F)F)cc2)CC1 (configuration not stated) | ? | 16µM* | 21µM* | ? | 1% | ?
Cc1cccc(NC(=O)c2ccc(CNS(=O)(=O)c3ccc4c(c3)C(C)(C)C(=O)N4C)cc2)c1 | . | . | -11% | . | . | .
Brc1c(CSc2nc3ccccc3s2)nc2ncccn12 | 3.2µM* | 7.1µM* | 12µM* | 3.2µM* | -1% | ?
OC(COc1ccc(OCc2ccccc2)cc1)CN1CCCCC1 (configuration not stated) | 30% | 28% | ? | ? | 2% | 16µM*
Cc1cc(C)cc(NC(=O)Cn2c(=O)n(C(C)C)c(=O)c3oc4ccccc4c32)c1 | . | . | 1% | . | . | .
C=C1C=C(C(F)F)n2ncc(C(=O)NCc3ccccc3C(F)(F)F)c2N1 | . | . | -1% | . | . | .
CCn1c(C(=O)NCc2ccc(F)cc2)cc2oc3ccccc3c21 | . | ? | 1% | . | . | .
COC(=O)c1ccc2c(c1)N(C)CCS2 | -2% | 6% | 0% | -2% | 1% | 15%
Cc1ccc2c(c1)c1c3n2CCN(C(=O)c2ccc(C(F)(F)F)cc2)C3CCC1 (configuration not stated) | . | 3% | -9% | . | . | .
COc1ccccc1N1CCN(C(=O)CNC(=O)c2ccc(Cl)cc2Cl)CC1 | 17% | . | 24µM* | 16% | . | -14%
CCC(C)NC(=O)c1cccc(NC(=O)c2nsc3ccccc23)c1 (configuration not stated) | . | . | 6µM* | . | . | .
O=C(NCc1ccccn1)C(=O)N/N=C/c1ccc2c(c1)OCO2 | -2% | . | 17µM* | 10% | -3% | 5%
Cc1nn2c(C)c(C(=O)NC(C)c3ccccc3)cnc2c1-c1ccc(F)cc1 (configuration not stated) | . | . | -2% | . | . | .
Cc1ccc(-n2ncc3c(N4CCCCCC4)ncnc32)cc1Cl | . | . | 0.43µM* | . | . | .
COc1ccc(-c2cc(CS(=O)(=O)c3ccccc3)on2)cc1 | 3.2µM* | 18µM* | 11µM* | 3.2µM* | 1% | ?
CCCCOC(=O)c1ccc(NC(=O)c2cc(Cl)c(Cl)cc2C(=O)O)cc1 | 0% | . | 21µM* | -7% | 4% | 4%
